The panel holds about 83,000 compounds, 20% with a hit somewhere; the sample as a whole holds those more often.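 Activity criterion: percent growth below 10, measured after cells in 96-well plates were exposed to a single compound concentration for 48 hours.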 The source made the active and inactive calls.
Key:
Experiment in all cases: NCI-60 one-dose screen, 48 h (100 = growth as untreated, 0 = no growth, -100 = all killed)
Details in all cases: 10 µM unless noted
[1] = test system: T-47D breast
[2] = test system: BT-549 breast
[3] = test system: MDA-MB-435 melanoma
[4] = test system: SW-620 colon
[5] = test system: MCF7 breast
[6] = test system: HCT-116 colon
[7] = test system: HCC-2998 colon
[8] = test system: KM12 colon

Measured: growth

CC(=O)Oc1ccccc1C(=O)Nc1ncc([N+](=O)[O-])s1
active: [2] -29.4% | [6] 3.62%
inactive: [1] 61.7% | [3] 24.2% | [4] 26.7% | [5] 49.7% | [7] 23.3% | [8] 24.7%

C=C(C)[C@@H]1CC[C@]2(C(=O)O)CC[C@]3(C)[C@H](CC[C@@H]4[C@@]5(C)C[C@@H](CC#Cc6ccc(C(C)=O)s6)[C@H](O)C(C)(C)[C@@H]5CC[C@]43C)[C@@H]12
inactive: [1] 51.5% | [2] 53.1% | [3] 81.5% | [4] 59.8% | [5] 55% | [6] 26% | [7] 62.9% | [8] 18.1%

FC(F)(F)c1nn[nH]n1
inactive: [1] 101% | [2] 109% | [3] 101% | [4] 112% | [5] 97.3% | [6] 108% | [7] 98.1% | [8] 99.6%

COc1ccc(/C=C/c2nc(NCCCN(C)C)c3ccccc3n2)cc1
active: [3] -57.9% | [4] 4.57% | [5] -67%
inactive: [1] 81.1% | [2] 47.3% | [6] 38% | [7] 28.3% | [8] 32.1%

Nc1nc(NC2CC2)cc(-c2cccc(Cl)c2Cl)n1
inactive: [1] 32.2% | [2] 54.7% | [4] 21.5% | [5] 20.3% | [6] 42.2% | [7] 55.8% | [8] 47.8%
active: [3] -12.2%

C#Cc1cccc(Nc2nc3cc([N+](=O)[O-])ccc3nc2Nc2ccc(O)cc2)c1
active: [1] -0.313% | [4] -52.9% | [5] 2.84% | [6] -11.9% | [7] 5.14% | [8] -36.3%
inactive: [2] 27.7% | [3] 12.2%

COc1ccc(C2c3cccn3-c3ccccc3N2C(C)=O)cc1 (stereo unspecified)
inactive: [1] 103% | [2] 95.4% | [3] 57% | [4] 85.5% | [5] 116% | [6] 97.8% | [7] 90.4% | [8] 80.2%

O=C(CCCN1CCC(O)(c2ccc(Br)cc2)CC1)c1ccc(F)cc1
inactive: [1] 70.5% | [2] 60.6% | [3] 65.4% | [4] 78.1% | [5] 70.4% | [6] 38.9% | [7] 71% | [8] 83.5%

COc1ccc(C2NC(=O)c3cc4c(cc3N2)OCO4)cc1 (stereo unspecified)
active: [3] -41.6% | [7] 9.52% | [8] 9.55%
inactive: [1] 65.5% | [2] 59.1% | [4] 24.1% | [5] 18.2% | [6] 14.1%

Cc1cc(-c2ccc(N=Nc3c(S(=O)(=O)O)cc4cc(S(=O)(=O)O)cc(O)c4c3O)c(C)c2)ccc1N=Nc1c(S(=O)(=O)O)cc2cc(S(=O)(=O)O)cc(O)c2c1O
inactive: [1] 92.2% | [2] 108% | [3] 103% | [4] 114% | [5] 101% | [6] 109% | [7] 106% | [8] 114%

CN(C)CCCN1c2ccccc2CCc2ccccc21
inactive: [1] 91.8% | [2] 95.8% | [3] 102% | [4] 111% | [5] 80.5% | [6] 96.6% | [7] 99.7% | [8] 103%

C(=Nc1ccc(-c2ccc(N=Cc3ccccc3)cc2)cc1)c1ccccc1
inactive: [1] 107% | [2] 97.5% | [3] 107% | [4] 106% | [5] 89.9% | [6] 100% | [7] 110% | [8] 107%

COc1ccc(NC(=O)c2sc3c(=O)[nH]c(C(F)(F)F)nc3c2C)cc1
inactive: [1] 89.7% | [2] 103% | [3] 103% | [4] 112% | [5] 84.3% | [6] 100% | [7] 111% | [8] 106%

N=c1nc(N2CCCCC2)cc(N)n1O
inactive: [1] 100% | [2] 106% | [3] 107% | [4] 109% | [5] 84.2% | [6] 106% | [7] 105% | [8] 107%

O=C(O/C(=C/c1ccccc1)C(F)(F)F)c1ccccc1
inactive: [1] 101% | [2] 105% | [3] 107% | [4] 113% | [5] 102% | [6] 105% | [7] 102% | [8] 99.4%

C=C(c1ccc(C(=O)NCCCn2ccnc2)cc1)c1cc2c(cc1C)C(C)(C)CCC2(C)C
active: [1] -16.9% | [3] -27% | [6] -59%
inactive: [2] 39.7% | [4] 16.5% | [5] 35.5% | [7] 26.8% | [8] 24.5%

CC1OC(n2c3ccccc3c3c4c(c5c6ccccc6[nH]c5c32)C(=O)N(CCN2CCOCC2)C4=O)CC(O)C1O (stereo unspecified)
inactive: [1] 11% | [2] 36.9% | [3] 41.5% | [4] 27.8% | [5] 13.3% | [6] 24.3% | [7] 30% | [8] 30.7%

COc1cc(C2CC(c3ccc(C)cc3)=NN2C=O)ccc1Oc1nc2c(c(=O)n(C)c(=O)n2C)n1C (stereo unspecified)
inactive: [1] 80% | [2] 97.9% | [3] 62.7% | [4] 102% | [5] 77.1% | [6] 81.8% | [7] 86.6% | [8] 77.9%

O=C(CCl)Nc1ccc2c(c1)C(=O)c1ccccc1C2=O
active: [1] -71% | [2] -45.3% | [4] -78.6% | [5] -25% | [6] -28.6%
inactive: [3] 13.1% | [7] 69% | [8] 54.9%

NNC(=O)CSc1nc2scc(-c3ccccc3)c2c(=O)n1-c1ccccc1
inactive: [1] 104% | [2] 131% | [3] 121% | [4] 112% | [5] 97.8% | [6] 91.9% | [7] 84.2% | [8] 108%

CCCCCCCCCCCCNC(=O)N[C@H](C(=O)N[C@H]1/C=C/OCCNC(=O)/C=C/[C@H](C(C)C)NC1=O)C(C)C
inactive: [1] 47.6% | [3] 28.3% | [4] 48.1% | [5] 32.4% | [6] 25.5% | [7] 90.4% | [8] 71.5%
active: [2] -7.12%

CC(C)(C)[Si](C)(C)OC1[C@@H](CNC(N)=O)O[C@@H](n2cnc3c(NC(=O)Nc4ccccc4)ncnc32)[C@H]1O[Si](C)(C)C(C)(C)C (stereo partly specified)
inactive: [1] 64.6% | [2] 80.1% | [3] 53% | [4] 62% | [5] 17.9% | [7] 19% | [8] 48.9%
active: [6] 0.343%

CCOC(=O)Nc1ccc2nc(N3CCCCCC3)sc2c1
inactive: [1] 41.6% | [2] 65.7% | [4] 24.5% | [5] 19.5% | [6] 27.9% | [7] 50.3% | [8] 21.6%
active: [3] 7.4%

O=C1OCC2=C1C(c1ccccc1)c1cc3c(cc1N2CCO)OCO3 (stereo unspecified)
inactive: [2] 43.9% | [4] 23.6% | [7] 24.5% | [8] 23.3%
active: [1] 1.16% | [3] 2.96% | [5] -11.1% | [6] 7.22%

COc1cc(NCC(O)CN(CC(C)C)CC(C)C)c2ncccc2c1 (stereo unspecified)
inactive: [2] 95.2% | [3] 107% | [4] 74.9% | [6] 80.2% | [7] 93.6% | [8] 96%
active: [1] 1.96% | [5] -25.6%

O=C(Nc1ccc(-n2ccc3c(NC(=O)c4ccccc4)nccc32)cc1)c1ccc(N2CCOCC2)c(C(F)(F)F)c1
inactive: [1] 28.2% | [2] 28.5% | [3] 33.6% | [4] 30.5% | [5] 23.2% | [7] 40.8% | [8] 22.7%
active: [6] 6.59%

C[C@H](NC(=O)c1snnc1C1CC1)c1c(F)cccc1Cl
inactive: [1] 258% | [2] 139% | [3] 106% | [4] 106% | [5] 98.7% | [6] 122% | [7] 95.7% | [8] 114%

Cc1ccc(C(CN(C)C)C(=O)c2ccccc2)cc1 (stereo unspecified)
active: [2] -4.79% | [4] -53.8% | [5] -0.801% | [6] -86.4%
inactive: [1] 33% | [3] 18.2% | [7] 101% | [8] 33.9%

O=C(CC(=O)c1ccccc1F)Nc1ccc([N+](=O)[O-])cc1
inactive: [1] 82.5% | [2] 89.7% | [3] 88.3% | [4] 109% | [5] 81.3% | [6] 90.5% | [7] 103% | [8] 99.8%

C[C@@H]1CC2C3CCC4=CC(=O)C=C[C@]4(C)[C@@]3(Cl)[C@@H](O)C[C@]2(C)[C@@]1(OC(=O)c1ccco1)C(=O)CCl (stereo partly specified)
inactive: [1] 97.1% | [2] 27.9% | [3] 73.4% | [4] 95.3% | [5] 58.9% | [6] 57.4% | [7] 75.9% | [8] 76.9%

COc1cccc(C2C(C#N)=C(N)Oc3cc4c(cc32)OCO4)c1 (stereo unspecified)
inactive: [1] 59.9% | [2] 24% | [4] 26.9% | [5] 13.2% | [7] 21.8%
active: [3] -12.3% | [6] 5.12% | [8] 0.487%

CC1(C)OC2OC3C(CN)OC(c4ccccc4)OC3C2O1 (stereo unspecified)
inactive: [1] 92.6% | [2] 103% | [3] 110% | [4] 122% | [5] 103% | [6] 101% | [7] 94.9% | [8] 104%

From PubChem BioAssay (NCI)
